# Source: PubChem BioAssay
# Hits are enriched below; roughly 3.1% of the tested compounds scored in any of these assays.
# PLK1 PBD inh: qHTS for Inhibitors of PLK1-PDB (polo-like kinase 1 - polo-box domain): Primary Screen | Serine/threonine-protein kinase PLK1 (Homo sapiens), P53350 | Plk1 PBD binding of FITC phosphopeptide, fluorescence polarization | Potency, µM, for inactives: max response, negative = inhibition, hits mostly inhibitors | 360,000 tested, 2.8% active; note: series mostly up to about 57 µM; % is set by controls: 0 for no effect and ±100 for the full control effect; nearly all actives have a fitted effect of over 65% in size
# TDP1 block: qHTS Assay for Inhibitors of Tyrosyl-DNA Phosphodiesterase (TDP1) | Tyrosyl-DNA phosphodiesterase 1 (Homo sapiens), Q9NUW8 | recombinant TDP1, AlphaScreen DNA substrate cleavage | Potency, µM (highest dose often 130 µM), without a hit: at the top dose activity change, negative = inhibition, hits mostly inhibitors | 350,000 tested, 0.28% active; note: % is set by controls: 0 for no effect and ±100 for the full control effect; nearly all actives have a fitted effect of over 40% in size
#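 Steps: enzyme plus compound, 15 min RT; add biotin/phosphotyrosine-FITC oligonucleotide (15 nM final), react 5 min; add donor/acceptor beads (10 ug/ml final), 10 min; read AlphaScreen. Tdp1 at 1 nM final.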
# Tb PFK inh: qHTS Assay to Find Inhibitors of T. brucei phosphofructokinase | ATP-dependent 6-phosphofructokinase (Trypanosoma brucei brucei), O15648 | T. brucei PFK, ADP-Glo luminescence | Potency, µM (titrated, usually from 57.5 µM), inactives show top-dose activity, negative = inhibition, usual class: inhibitors | 330,000 tested, 0.17% active | AID 485367, 2010;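 note: 0% = uninhibited 1x PFK enzyme wells and -100% = no-enzyme wells; nearly all actives have a fitted effect of over 60% in size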
#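 In TEA buffer at pH 8.0 with 5 mM MgCl2, enzyme (1.25 nM) converted F6P (0.5 mM) and ATP (0.1 mM) for 45 min at room temperature. ADP product was read by luciferase luminescence.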
# S-ASM inh: Inhibitors of Secretory Acid Sphingomyelinase (S-ASM): qHTS. AID 504937, 2011. placental ASM, HMU-PC fluorogenic substrate, 60 min. Sphingomyelin phosphodiesterase (Homo sapiens), P17405. 340,000 tested, 0.006% active. Potency, µM (top dose mostly 57.5 µM), for the others: at the highest dose activity change, negative = inhibition, usual class: inhibitors
#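 Fluorogenic HMU-PC substrate (9 uM final) is turned over by placental ASM in 60 min at 37 C after a 10 min compound preincubation. Reaction ended by alkaline stop (pH 10), with fluorescence read at 386/447 nm.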
# VDR inh: Inhibitors of the vitamin D receptor (VDR): qHTS; Vitamin D3 receptor (Homo sapiens), P11473; Potency, µM, for the others: max response, negative = inhibition, actives largely listed as inhibitors; VDR-SRC2-3 peptide fluorescence polarization, 2 h; 400,000 tested, 0.93% active; note: % is set by controls: 0 for no effect and ±100 for the full control effect
# Target sequence (P11473 whole entry, looked up): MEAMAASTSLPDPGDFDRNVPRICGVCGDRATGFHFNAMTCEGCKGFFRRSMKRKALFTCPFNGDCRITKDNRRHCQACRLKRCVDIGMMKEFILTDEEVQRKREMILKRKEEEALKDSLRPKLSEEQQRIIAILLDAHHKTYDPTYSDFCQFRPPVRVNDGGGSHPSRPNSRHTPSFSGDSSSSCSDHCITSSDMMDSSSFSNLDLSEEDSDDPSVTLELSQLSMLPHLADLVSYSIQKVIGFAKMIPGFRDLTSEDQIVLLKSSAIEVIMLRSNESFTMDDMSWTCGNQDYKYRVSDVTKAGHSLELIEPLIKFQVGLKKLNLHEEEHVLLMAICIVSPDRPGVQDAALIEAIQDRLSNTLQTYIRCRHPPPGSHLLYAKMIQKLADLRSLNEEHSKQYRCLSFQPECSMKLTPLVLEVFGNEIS
#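 FP read-out; VDR + SRC2-3 coactivator peptide; 23 nl compound by pintool; 2 h RT incubation; reagents held at 4 deg C, protected from light.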
# Pin1 inh: qHTS Assay to Find Inhibitors of Pin1. Peptidyl-prolyl cis-trans isomerase NIMA-interacting 1 (Homo sapiens), Q13526. Pin1 FP peptide displacement, HiFluor488, 10 min. Potency, µM (doses to about 115 µM), for inactives: at the highest dose activity, negative = inhibition, actives largely listed as inhibitors. 390,000 tested, 0.009% active. AID 504891, 2011; active = well fitted inhibition curve with a large enough effect in the polarisation, with a control signal flat, not every such curve was filed as active; inconclusive = small, poorly fitted or top-dose-only effect, or effect the other way, or a change in a side signal; inactive = no such curve, though single readings can be large or run the other way; the % refers to the polarisation; note: % is set by controls: 0 for no effect and ±100 for the full control effect
# Target sequence (Q13526 whole entry, looked up): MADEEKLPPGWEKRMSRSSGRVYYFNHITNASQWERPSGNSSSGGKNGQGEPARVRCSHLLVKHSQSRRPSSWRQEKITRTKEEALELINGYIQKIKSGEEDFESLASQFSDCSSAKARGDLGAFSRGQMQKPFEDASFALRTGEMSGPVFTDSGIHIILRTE
# * marks the source's active call; other numbers are inactive results; ? = inconclusive; nt = not tested or not shown; [ ] = remark or other dose. Unless noted, calls come from the whole dose curve; as a rule, active = well fitted curve in the direction sought with a large enough effect; inconclusive = small, poorly fitted or top-dose-only effect, or another doubt; inactive = no such curve, though single readings can be large; an effect the other way counts as inactive or inconclusive. Potency is the fitted concentration of half-maximal effect.
SMILES,PLK1 PBD inh,TDP1 block,Tb PFK inh,S-ASM inh,VDR inh,Pin1 inh
COc1cc(/C=C/C(=O)O)cc(S(=O)(=O)NNC(=O)c2cc(C)oc2C)c1OC,?,15.8µM*,2.5%,3.4%,26.1%,-4.5%
COc1ccc(C(=O)NNc2ccccc2)cc1,1.8%,11.0%,-15.0%,nt,2.5%,-2.3%
CC(C)(C)OC(=O)NCCCC1=CC2=CC(=O)C(C)(OC(=O)c3ccc(Cl)nc3)C(=O)C2=CO1 (stereo unspecified),nt,3.7%,nt,nt,-1.9%,nt
COC(=O)C1=C(C(=O)OC)[C@@H]2N(Cc3ccccc3)c3ccccc3[C@@]23C[C@@H](C(=O)OC)N(S(=O)(=O)c2cccs2)C3=N1,nt,11.4%[21 µM],nt,nt,nt,nt
COc1ccc(/C=C/C(=O)Nc2ccc3nc(N4CCC(C)CC4)cc(C)c3c2)cc1OC,nt,5.9%,nt,nt,-18.9%,48.3%
O=C(CNC(=O)c1ccc2cc[nH]c2c1)OC(C(=O)Nc1cc(C(F)(F)F)ccc1Cl)c1ccccc1 (stereo unspecified),nt,0.7%,nt,nt,nt,9.6%
COc1ccc(/C=C2\Oc3cc(OCC(=O)N4CCC[C@H]4C(=O)O)ccc3C2=O)c(OC)c1,9.2%,nt,-5.0%,162.0%,-8.4%,?
COCc1nnc(NC(=O)C2CCN(C(=O)c3ccco3)CC2)s1,26.7µM*,13.3%,-8.2%,1.8%,-7.5%,-7.6%
COc1ccccc1-n1cnnc1SCC(=O)Nc1cc(C(C)(C)C)nn1-c1ccccc1,3.36µM*,6.1%,-0.9%,2.3%,-2.6%,-1.1%
O=S(=O)(Nc1nc2ccccc2nc1N1CCc2ccccc2C1)c1ccc(Cl)cc1,21.2µM*,-1.1%,1.9%,55.8%,-12.1%,1.7%
CC(=O)Nc1cccc(/C(C)=N\NC(=O)c2ccc(Cn3nc([N+](=O)[O-])c(Cl)c3C)o2)c1,21.2µM*,7.9%,-26.9%,3.0%,?,-3.0%
COCCCNC1=C(C#N)C(=O)NC(c2cccc([N+](=O)[O-])c2)S1 (stereo unspecified),18.9µM*,nt,nt,nt,nt,nt
CC(=O)NC(CC(=O)OCC(=O)c1c(N)n(C)c(=O)n(C)c1=O)c1ccccc1 (stereo unspecified),23.8µM*,-2.9%,-2.2%,-0.9%,?,-7.5%
COc1ccc(CNc2nc(-c3ccc(C(=O)N(C)C)cc3)nc3ccccc23)c(OC)c1,nt,-13.4%,nt,nt,-10.9%,nt
Cc1ccc(S(=O)(=O)N(CC(=O)NCc2ccncc2)C2CCCCC2)cc1,2.67µM*,4.2%,-4.7%,-2.2%,?,?
O=C(Oc1c(Br)cc([N+](=O)[O-])cc1Br)c1cccnc1,18.9µM*,5.4%,-3.0%,27.0%,-9.9%,-11.1%
CN1CC[C@H](c2c(O)cc(O)c3c(=O)cc(-c4ccccc4Cl)oc23)[C@@H](O)C1,nt,2.9%,nt,nt,-5.5%,5.6%
Cc1ccc(S(=O)(=O)N2CCC(C)CC2)c([N+](=O)[O-])c1,23.8µM*,0.0%,1.7%,3.0%,-7.4%,6.5%
O=C(O)C1=CC[C@@H](c2ccc(Cl)cc2)N(S(=O)(=O)c2ccc(Cl)cc2)[C@H]1c1cccc(Cl)c1,29.9µM*,-0.1%,-5.3%,-6.0%,-6.3%,nt
Cc1ccc(-c2n[nH]c3c2C(c2cccs2)N(c2ccc(Cl)cc2)C3=O)cc1 (stereo unspecified),nt,-2.3%,nt,nt,-8.6%,12.6%
C=CCn1c(SCn2nnc3ccccc3c2=O)nc2scc(-c3cccs3)c2c1=O,1.1%,-1.0%,1.7%,-1.9%,30.5%,4.1%
CCCCCCCCCCCCN1[C@@H](CC(=O)O)c2cc(C(F)(F)F)ccc2S1(=O)=O,33.6µM*,nt,nt,-5.6%,?,nt
CC(=O)O[C@H]1CC2(C)[C@@H](C[C@@H](O)[C@H]3[C@@]4(C)CC[C@@H](O)[C@@H](C)[C@@H]4CC[C@@]32C)C1=C(CCC=C(C)C)C(=O)O (stereo partly specified),nt,4.1%[56.1 µM],nt,nt,0.6%,nt
CCOC(=O)N1CCN(S(=O)(=O)N2CCCC(C(=O)NCc3ccc(F)cc3)C2)CC1 (stereo unspecified),-0.9%,1.9%,1.7%,1.3%,-7.3%,-0.4%
Cc1ccc(C(=O)NNC(=S)NC(=O)COc2ccccc2)cc1,26.7µM*,3.9%,-5.7%,-1.4%,-7.2%,-6.9%
COc1c2occc2c(OC)c2c(=O)cc(C)oc12,-19.0%,-8.2%,-16.1%,-6.7%,-3.6%,1.1%
